# PubChem BioAssay AID1159580 (chemical genetic matrix, 2015)
# Out of some 5,500 compounds screened, about 2,000 (36%) were called active. Roughly 18% stayed inconclusive and do not appear here. The list shows a part of the results. Values without a mark were called inactive. No stated cut-off is given here; in the data, active means normalized growth mostly below about 0.91 (no sharp cut-off); inconclusive means no clear call, values can overlap the other calls; inactive means mostly above about 0.92.
# Test: chemical genetic growth profiling, strain panel (AID 1159580);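 further: tested at 20 µM; growth read once vehicle control cultures reached saturation at 30 °C; 1 = growth at the plate median or of vehicle wells; lower values mean less growth of the strain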
# Details: growth OD
# [1] = S. cerevisiae deletion strains, locus YAL013W, strain DEP1, hits give low values
# [2] = S. cerevisiae deletion strains, locus YBR229C, strain ROT2, hits give low values
# [3] = S. cerevisiae deletion strains, locus YDL101C, strain DUN1, hits give low values
# [4] = S. cerevisiae deletion strains, locus YDL134C, strain PPH21, hits give low values
# [5] = S. cerevisiae deletion strains, locus YDR150W, strain NUM1, hits give low values
# [6] = S. cerevisiae deletion strains, locus YEL061C, strain CIN8, hits give low values
# [7] = S. cerevisiae deletion strains, locus YGR078C, strain PAC10, hits give low values
# [8] = S. cerevisiae deletion strains, locus YHR030C, strain SLT2, hits give low values
# [9] = S. cerevisiae deletion strains, locus YHR087W, strain rtc3, hits give low values
# [10] = S. cerevisiae deletion strains, locus YJL187C, strain SWE1, hits give low values
# [11] = S. cerevisiae deletion strains, locus YJR043C, strain POL32, hits give low values
# [12] = S. cerevisiae deletion strains, locus YJR075W, strain HOC1, hits give low values
# [13] = S. cerevisiae deletion strains, locus YKL190W, strain CNB1, hits give low values
# [14] = S. cerevisiae deletion strains, locus YLR039C, strain RIC1, hits give low values
# [15] = S. cerevisiae deletion strains, locus YLR058C, strain SHM2 (second series), hits give low values
# [16] = S. cerevisiae deletion strains, locus YLR085C, strain ARP6, hits give low values
# [17] = S. cerevisiae deletion strains, locus YLR262C, strain YPT6, hits give low values
# [18] = S. cerevisiae deletion strains, locus YML094W, strain GIM5, hits give low values
# [19] = S. cerevisiae deletion strains, locus YMR219W, strain ESC1, hits give low values
# [20] = S. cerevisiae deletion strains, locus YMR263W, strain SAP30, hits give low values
# [21] = S. cerevisiae deletion strains, locus YNL153C, strain GIM3, hits give low values
# [22] = S. cerevisiae deletion strains, locus YNL298W, strain CLA4 (second series), hits give low values
# [23] = S. cerevisiae deletion strains, locus YNL322C, strain KRE1, hits give low values
# [24] = S. cerevisiae deletion strains, locus YNR030W, strain Alg12, hits give low values
# [25] = S. cerevisiae deletion strains, locus YOL006C, strain TOP1, hits give low values
# [26] = S. cerevisiae deletion strains, locus YPL055C, strain LGE1, hits give low values
# [27] = S. cerevisiae deletion strains, locus YPL241C, strain CIN2, hits give low values
# [28] = S. cerevisiae deletion strains, locus YPR135W, strain CTF4, hits give low values
# [29] = S. cerevisiae deletion strains, locus YCL061C, strain MRC1, hits give low values
compound,measurement,setting,value
Nc1ccccc1SCC(=O)Nc1c(F)cccc1F,normalized growth,[1],0.982
same,normalized growth,[2],0.998
same,normalized growth,[3],0.979
same,normalized growth,[4],1.04
same,normalized growth,[5],0.977
same,normalized growth,[6],1.03
same,normalized growth,[7],1
same,normalized growth,[8],0.938
same,normalized growth,[9],1.05
same,normalized growth,[10],1.03
same,normalized growth,[11],0.975
same,normalized growth,[12],1.01
same,normalized growth,[13],1.01
same,normalized growth,[14],0.672 (active)
same,normalized growth,[15],1.02
same,normalized growth,[16],0.985
same,normalized growth,[17],0.595 (active)
same,normalized growth,[18],0.955
same,normalized growth,[19],0.998
same,normalized growth,[20],1.01
same,normalized growth,[21],1.01
same,normalized growth,[22],1.03
same,normalized growth,[23],1
same,normalized growth,[24],1
same,normalized growth,[25],0.903
same,normalized growth,[26],0.994
same,normalized growth,[27],0.977
same,normalized growth,[28],1.02
same,normalized growth,"S. cerevisiae strains, strain wild type, hits give low values",1.01
O=C(Nc1ccccc1F)C(Cl)Cl,normalized growth,[1],0.999
same,normalized growth,[2],0.989
same,normalized growth,[29],1
same,normalized growth,[3],0.994
same,normalized growth,[4],0.967
same,normalized growth,[5],1.01
same,normalized growth,[6],1.01
same,normalized growth,[7],0.975
same,normalized growth,[8],1.07
same,normalized growth,[9],0.981
same,normalized growth,[11],0.997
same,normalized growth,[12],0.971
same,normalized growth,[13],0.981
same,normalized growth,[14],1.16
same,normalized growth,[15],0.987
same,normalized growth,[16],0.991
same,normalized growth,[17],1.14
same,normalized growth,[18],0.992
same,normalized growth,[19],0.991
same,normalized growth,[20],0.995
same,normalized growth,[21],1.02
same,normalized growth,[22],0.984
same,normalized growth,[23],0.987
same,normalized growth,[24],0.976
same,normalized growth,[25],1.02
same,normalized growth,[26],0.962
same,normalized growth,[27],0.977
same,normalized growth,[28],0.99
O=C(NC(=O)c1c(F)cccc1F)Nc1ccc(Cl)cc1,normalized growth,"S. cerevisiae deletion strains, locus YAL021C, strain ccr4, hits give low values",1.03
same,normalized growth,"S. cerevisiae deletion strains, locus YAL026C, strain drs2, hits give low values",1.01
same,normalized growth,"S. cerevisiae deletion strains, locus YAL030W, strain snc1, hits give low values",1.02
same,normalized growth,"S. cerevisiae deletion strains, locus YBL061C, strain skt5, hits give low values",1.01
same,normalized growth,"S. cerevisiae deletion strains, locus YBR009C, strain hhf1, hits give low values",1.02
same,normalized growth,"S. cerevisiae deletion strains, locus YBR023C, strain chs3, hits give low values",1.02
same,normalized growth,"S. cerevisiae deletion strains, locus YBR171W, strain sec66, hits give low values",1.03
same,normalized growth,"S. cerevisiae deletion strains, locus YBR231C, strain swc5, hits give low values",1.04
same,normalized growth,"S. cerevisiae deletion strains, locus YBR279W, strain paf1, hits give low values",1.01
same,normalized growth,"S. cerevisiae deletion strains, locus YCL011C, strain gbp2, hits give low values",1
same,normalized growth,"S. cerevisiae deletion strains, locus YCL016C, strain dcc1, hits give low values",1.02
same,normalized growth,[29],1.01
same,normalized growth,"S. cerevisiae deletion strains, locus YCL069W, strain vba3, hits give low values",0.996
same,normalized growth,"S. cerevisiae deletion strains, locus YCR088W, strain abp1, hits give low values",1
same,normalized growth,"S. cerevisiae deletion strains, locus YDL005C, strain med2, hits give low values",1.05
same,normalized growth,"S. cerevisiae deletion strains, locus YDL040C, strain nat1, hits give low values",1.03
same,normalized growth,"S. cerevisiae deletion strains, locus YDR001C, strain nth1, hits give low values",1.02
same,normalized growth,"S. cerevisiae deletion strains, locus YDR069C, strain doa4, hits give low values",1.03
same,normalized growth,"S. cerevisiae deletion strains, locus YDR137W, strain rgp1, hits give low values",1.01
same,normalized growth,"S. cerevisiae deletion strains, locus YDR159W, strain sac3, hits give low values",1.04
same,normalized growth,"S. cerevisiae deletion strains, locus YDR195W, strain ref2",1.11
same,normalized growth,"S. cerevisiae deletion strains, locus YDR297W, strain sur2, hits give low values",1.03
same,normalized growth,"S. cerevisiae deletion strains, locus YDR334W, strain swr1, hits give low values",1.01
same,normalized growth,"S. cerevisiae deletion strains, locus YDR335W, strain msn5, hits give low values",1.03
same,normalized growth,"S. cerevisiae deletion strains, locus YDR392W, strain spt3, hits give low values",0.955
same,normalized growth,"S. cerevisiae deletion strains, locus YEL003W, strain gim4, hits give low values",1.03
same,normalized growth,"S. cerevisiae deletion strains, locus YEL037C, strain rad23, hits give low values",1.01
same,normalized growth,"S. cerevisiae deletion strains, locus YEL061C, strain CIN8 (second series), hits give low values",1.01
same,normalized growth,"S. cerevisiae deletion strains, locus YER015W, strain faa2, hits give low values",1.02
same,normalized growth,"S. cerevisiae deletion strains, locus YER016W, strain bim1, hits give low values",1.03
same,normalized growth,"S. cerevisiae deletion strains, locus YER111C, strain swi4, hits give low values",1.01
same,normalized growth,"S. cerevisiae deletion strains, locus YER155C, strain BEM2 (second series), hits give low values",1.02
same,normalized growth,"S. cerevisiae deletion strains, locus YFR010W, strain ubp6, hits give low values",1.01
same,normalized growth,"S. cerevisiae deletion strains, locus YGL167C, strain pmr1, hits give low values",1.02
same,normalized growth,"S. cerevisiae deletion strains, locus YGL173C, strain kem1, hits give low values",1.01
same,normalized growth,"S. cerevisiae deletion strains, locus YGL227W, strain vid30, hits give low values",1.03
same,normalized growth,"S. cerevisiae deletion strains, locus YGL240W, strain doc1, hits give low values",1.02
same,normalized growth,"S. cerevisiae deletion strains, locus YGL253W, strain hxk2, hits give low values",1.01
same,normalized growth,"S. cerevisiae deletion strains, locus YHR013C, strain ard1, hits give low values",1.03
same,normalized growth,"S. cerevisiae deletion strains, locus YHR027C, strain rpn1, hits give low values",1.02
same,normalized growth,[8],1.06
same,normalized growth,"S. cerevisiae deletion strains, locus YHR079C, strain IRE1, hits give low values",1.04
same,normalized growth,"S. cerevisiae deletion strains, locus YHR142W, strain chs7, hits give low values",1.01
same,normalized growth,"S. cerevisiae deletion strains, locus YJL092W, strain hpr5, hits give low values",1.02
same,normalized growth,"S. cerevisiae deletion strains, locus YJL095W, strain BCK1 (second series), hits give low values",1.01
same,normalized growth,"S. cerevisiae deletion strains, locus YJL095W, strain BCK1, hits give low values",1.03
same,normalized growth,"S. cerevisiae deletion strains, locus YJL115W, strain asf1, hits give low values",1.04
same,normalized growth,"S. cerevisiae deletion strains, locus YJL129C, strain trk1, hits give low values",1.02
same,normalized growth,"S. cerevisiae deletion strains, locus YJL154C, strain vps35, hits give low values",1.01
same,normalized growth,"S. cerevisiae deletion strains, locus YJL164C, strain tpk1, hits give low values",1
same,normalized growth,"S. cerevisiae deletion strains, locus YJL166W, strain qcr8, hits give low values",1.02
same,normalized growth,[10],1.03
same,normalized growth,"S. cerevisiae deletion strains, locus YJR066W, strain TOR1, hits give low values",0.956
same,normalized growth,"S. cerevisiae deletion strains, locus YKL160W, strain elf1, hits give low values",1
same,normalized growth,"S. cerevisiae deletion strains, locus YKR026C, strain gcn3, hits give low values",1.01
same,normalized growth,"S. cerevisiae deletion strains, locus YKR091W, strain srl3, hits give low values",1.01
same,normalized growth,"S. cerevisiae deletion strains, locus YLL001W, strain dnm1, hits give low values",0.996
same,normalized growth,"S. cerevisiae deletion strains, locus YLL026W, hits give low values",1.02
same,normalized growth,"S. cerevisiae deletion strains, locus YLL041C, strain sdh2, hits give low values",1.01
same,normalized growth,"S. cerevisiae deletion strains, locus YLR027C, strain aat2, hits give low values",1.02
same,normalized growth,"S. cerevisiae deletion strains, locus YLR113W, strain HOG1, hits give low values",1.04
same,normalized growth,"S. cerevisiae deletion strains, locus YLR221C, strain rsa3, hits give low values",0.994
same,normalized growth,"S. cerevisiae deletion strains, locus YLR258W, strain gsy2, hits give low values",1.02
same,normalized growth,"S. cerevisiae deletion strains, locus YLR262C, strain YPT6 (second series), hits give low values",0.974
same,normalized growth,"S. cerevisiae deletion strains, locus YLR320W, strain mms22, hits give low values",0.988
same,normalized growth,"S. cerevisiae deletion strains, locus YLR342W, strain FKS1, hits give low values",1.02
same,normalized growth,"S. cerevisiae deletion strains, locus YLR357W, strain rsc2, hits give low values",1.06
same,normalized growth,"S. cerevisiae deletion strains, locus YLR370C, strain arc18, hits give low values",1.02
same,normalized growth,"S. cerevisiae deletion strains, locus YLR384C, strain iki3, hits give low values",1.03
same,normalized growth,"S. cerevisiae deletion strains, locus YML120C, strain ndi1, hits give low values",1
same,normalized growth,"S. cerevisiae deletion strains, locus YMR058W, strain fet3, hits give low values",1.02
same,normalized growth,"S. cerevisiae deletion strains, locus YMR125W, strain sto1, hits give low values",1.01
same,normalized growth,"S. cerevisiae deletion strains, locus YMR129W, hits give low values",1.02
same,normalized growth,"S. cerevisiae deletion strains, locus YMR205C, strain PFK2, hits give low values",1.04
same,normalized growth,"S. cerevisiae deletion strains, locus YMR231W, strain pep5, hits give low values",1.03
same,normalized growth,"S. cerevisiae deletion strains, locus YNL071W, strain lat1, hits give low values",1
same,normalized growth,"S. cerevisiae deletion strains, locus YNL183C, strain NPR1, hits give low values",0.954
same,normalized growth,"S. cerevisiae deletion strains, locus YNL209W, strain ssb2, hits give low values",1.02
same,normalized growth,"S. cerevisiae deletion strains, locus YNL248C, strain rpa49, hits give low values",1
same,normalized growth,"S. cerevisiae deletion strains, locus YNL322C, strain KRE1 (second series), hits give low values",1.02
same,normalized growth,"S. cerevisiae deletion strains, locus YNR049C, strain mso1, hits give low values",1.02
same,normalized growth,"S. cerevisiae deletion strains, locus YOR001W, strain rrp6, hits give low values",1.01
same,normalized growth,"S. cerevisiae deletion strains, locus YOR070C, strain gyp1, hits give low values",1.02
same,normalized growth,"S. cerevisiae deletion strains, locus YOR080W, strain dia2, hits give low values",1.03
same,normalized growth,"S. cerevisiae deletion strains, locus YOR083W, strain WHI5, hits give low values",0.968
same,normalized growth,"S. cerevisiae deletion strains, locus YOR106W, strain vam3, hits give low values",1.01
same,normalized growth,"S. cerevisiae deletion strains, locus YOR231W, strain MKK1, hits give low values",1.03
same,normalized growth,"S. cerevisiae deletion strains, locus YOR265W, strain rbl2, hits give low values",1.02
same,normalized growth,"S. cerevisiae deletion strains, locus YOR270C, strain vph1, hits give low values",0.932
same,normalized growth,"S. cerevisiae deletion strains, locus YOR290C, strain snf2, hits give low values",1.01
same,normalized growth,"S. cerevisiae deletion strains, locus YPL051W, strain arl3, hits give low values",1.01
same,normalized growth,"S. cerevisiae deletion strains, locus YPL078C, strain atp4, hits give low values",1
same,normalized growth,"S. cerevisiae deletion strains, locus YPL106C, strain sse1, hits give low values",1.02
same,normalized growth,"S. cerevisiae deletion strains, locus YPL240C, strain hsp82, hits give low values",1.04
same,normalized growth,"S. cerevisiae deletion strains, locus YPL256C, strain CLN2, hits give low values",1.12
